Pf growth 48h – inhibits P. falciparum growth in the first generation, 48 h. Potency, µM (top dose mostly 28.7 µM), inactives show at the top dose activity change, negative = inhibition, hits mostly inhibitors. hit rate 5.9% among 310,000. P. falciparum luciferase growth in erythrocytes, 48 h. AID 504832; note: % is set by controls: 0 for no effect and ±100 for the full control effect
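Luminescence readout; reporter = integrated firefly luciferase in P. falciparum. RBC culture at 2% hematocrit, 0.1% parasitemia final, 37 C/5% CO2; decreased signal taken as growth inhibition.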
AMA1-RON2 inh – disrupts binding of P. falciparum AMA1 to RON2 | AlphaScreen AMA1-biotinylated RON2 peptide binding | Potency, µM (series often up to 58.2 µM), for the others: at the highest dose activity change, negative = inhibition, usual class: inhibitors | hit rate 0.2% among 360,000 | AID 720542;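 note: 0% = vehicle wells and -100% = peptide control; nearly all actives have a fitted effect of over 45% in size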
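AMA1 (3D7) with his tag at 25 nM final met compounds first, then biotinylated RON2 peptide at 25 nM; detection used donor plus acceptor beads, 10 µg/mL apiece, read by AlphaScreen after 30 min at room temperature.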
Pf growth 96h – P. falciparum growth inhibition at 96 hours; P. falciparum luciferase reporter growth, 96 h; hit rate 6.9% among 320,000; Potency, µM (series often up to 28.7 µM), for the others: at the top dose activity change, negative = inhibition, hits mostly inhibitors; AID 504834; note: % is set by controls: 0 for no effect and ±100 for the full control effect
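P. falciparum expressing integrated firefly luciferase, in erythrocytes at 2% hematocrit, 0.05% parasitemia, incubated with compounds 96 h at 37 C, 5% CO2. Growth inhibition read as loss of luminescence; two-generation exposure targets delayed-death apicoplast inhibitors.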
SARS PLP yeast – inhibitors of SARS-CoV papain-like protease in yeast. hit rate 0.19% among 330,000. AID 485353. Potency, µM (doses to about 32.9 µM), for inactives: top-dose activity, positive = growth rescue, usual class: activators. S. cerevisiae expressing SARS-CoV PLpro, growth rescue; calls by dose curve; note: 0% is about no effect; nearly all actives have a fitted effect of over 55% in size
Active calls of the source: *; i = inactive; ? = inconclusive; . = no result shown; [ ] = dose if it differs, or a comment. The list is not random: actives were taken first. Their share in the collection is about 9.4%. Unless noted, calls come from the whole dose curve; as a rule, active = well fitted curve in the direction sought with a large enough effect; inconclusive = small, poorly fitted or top-dose-only effect, or another doubt; inactive = no such curve, though single readings can be large; an effect the other way counts as inactive or inconclusive. Potency is the fitted concentration of half-maximal effect.

SMILES	Pf growth 48h	AMA1-RON2 inh	Pf growth 96h	SARS PLP yeast
COc1ccccc1NC(=O)c1cc(-c2cc(OC)c(OC)c(OC)c2)nc2ccccc12	4.65µM*	-1.7%	?	6.5%
CN(CCO)c1cc(NCCCN2CCC(Cc3ccccc3)CC2)c2nonc2c1[N+](=O)[O-]	10.4µM*	4.2%	-6.8%	-4.9%
COc1cc2c(cc1OC)C(C(=O)N(C)Cc1ccccc1)C(c1cccnc1)N(C)C2=O (stereo not drawn)	8.2%	19.0%	3.7µM*	-1.7%
CNc1ccc(Cl)cc1C(N)=O	37.8%	13.8%	42.3%	0.8%
C#CCOCCOCCOCCNc1nc(N2CCN(C(=O)[C@H]([C@@H](C)CC)n3cc(CCC(=O)O)nn3)CC2)nc(N2CCN(C(=O)[C@H](CCCCN)n3cc(CCC(=O)O)nn3)CC2)n1	.	0.6%	.	.
O=c1oc(-c2ccccc2NS(=O)(=O)c2ccc3ccccc3c2)nc2ccccc12	4.9%	0.0%	10.4µM*	-7.3%
CC(C)Oc1ccc(C2(C#N)CC[N+](C)(C)CC2)cc1	-7.2%	26.3%	?	-9.4%
COC(=O)C1=CN(Cc2ccc(OC)c(OC)c2)C=C(C(=O)OC)C1c1ccc(O)cc1	?	-3.2%	52.0%	-6.7%
COC(=O)[C@@]1(Cc2ccc(F)cc2)[C@H]2c3cc(C(=O)N(C)C)[nH]c3C[C@H]2CN1C(=O)c1ccccc1	13.1µM*	-1.2%	13.1µM*	5.3%
CC1(C)Cc2c(c(N3CCOCC3)nc3snc(NC(=O)c4ccccc4)c23)CO1	.	30.5%	8.28µM*	-12.3%
O=C(CCC1CCCC1)Nc1ccc(OCC(=O)N2CCOCC2)cc1	16.9%	-5.4%	-15.4%	2.0%
CNC(=O)c1nnsc1S(=O)c1ccc(Cl)cc1 (stereo not drawn)	14.7µM*	0.0%	?	-31.8%
CC(=O)Nc1ccc(Oc2sc(C(=O)c3ccccc3)c(N)c2C#N)cc1	?	6.4%	?	2.4%
C[C@@H]1CCCN1[C@@H]1CS(=O)(=O)N[C@H]1COCc1ccccc1	.	10.3%	.	.
COc1ccc(CCNC(=O)c2cc(-c3ccccc3O)n[nH]2)cc1OC	13.1µM*	14.2%	2.6%[5.75 µM]	2.3%
Cc1cc(C)c2nc(NNC(=O)c3cc(-c4cccs4)nc4ccccc34)sc2c1	1.85µM*	66.8%	3.29µM*	?
COCc1c(C(=O)N2CCN(c3ncccn3)CC2)oc2ccccc12	-25.2%	-7.5%	?	-7.6%
C#CCOCCOCCOCCNc1nc(N2CCN(C(=O)CCCCCCCCCCNC(=O)Cn3cc(C[C@@H](C)O)nn3)CC2)nc(N2CCN(C(=O)CCCCCCCCCCNC(=O)[C@@H](CCSC)n3cc(CCO)nn3)CC2)n1	0.185µM*	-2.9%	0.147µM*	-0.8%
O=C(CNC(=O)c1cccc(F)c1)N/N=C/c1cc(Br)ccc1OC(=O)/C=C/c1ccco1	13.1µM*	49.3%	13.1µM*	-24.7%
Cc1nc2ccccc2c(=O)n1NC(=O)/C=C/c1ccccc1Cl	13.7%	-17.2%	-8.8%	0.7%
COc1ccc(S(=O)(=O)N2CCN(c3ccccn3)CC2)cc1OC	2.4%	0.2%	43.6%	.
COc1cc2c(cc1OC)C(C(=O)Nc1ccc3c(c1)OCCO3)C(c1cccnc1)N(C)C2=O (stereo not drawn)	7.38µM*	-10.1%	?	-4.3%
Cc1ccc(/C=N/n2c(COc3ccccc3)n[nH]c2=S)o1	16.1%	95.0%	2.6%	-0.1%
COc1ccc(-n2ncc(S(=O)(=O)c3ccccc3)c2-c2ccc(Cl)cc2)cc1	11.7µM*	-17.7%	?	-17.8%
CCc1ccc(/C=C/c2c([N+](=O)[O-])c(=O)n(C)c(=O)n2C)cc1	2.33µM*	0.0%	37.8%	-1.1%
SMILES	Pf growth 48h	AMA1-RON2 inh	Pf growth 96h	SARS PLP yeast
CCOC(=O)c1sc2nc(NC(=O)COc3ccccc3)sc2c1C	.	12.9%	1.65µM*	-3.8%
CC(C)(C)c1ccccc1NC(=O)c1cc(-c2ccncc2)nc2ccccc12	.	-16.8%	.	-9.6%
O=C(C1CCCCN1S(=O)(=O)c1ccccc1)N1CCN(C(c2ccccc2)c2ccccc2)CC1 (stereo not drawn)	1.85µM*	-15.2%	1.85µM*	-2.2%
COc1ccc(C(=O)O)cc1S(=O)(=O)Nc1cc(C(F)(F)F)ccc1N1CCCCC1	.	0.0%	.	.
Cc1csc(NC(=O)CN2C(=O)c3ccccc3S2(=O)=O)n1	16.1%	72.6%	13.1µM*	3.2%
CC(C)=Nc1ccccc1C1COC(=O)C1=N (stereo not drawn)	11.8%	-0.9%	-9.9%	4.8%
O=C(NCCNC(=O)c1ccccc1O)c1ccccc1O	14.3%	16.4%	?	-1.7%
Cc1no[n+]([O-])c1COc1ccc(/C=N/n2nnnc2N)cc1	-29.3%	11.5%	11.7µM*	14.8%
CCSc1nc2c([nH]c3ccccc32)c(=O)n1C	.	1.3%	-21.8%	17.6%
CC(C)CN(CCNC(=O)CN1C(=O)COc2ccc(S(=O)(=O)N3CCOCC3)cc21)CC(C)C	10.8%	14.6%	62.1%	0.4%
COc1cc(C(=O)N/N=C/c2ccc(OC(=O)c3ccccc3)c(OC)c2)ccc1O	-5.1%	-21.6%	9.28µM*	0.6%
COC(=O)c1cc2oc(C)cc2n1CC(=O)Nc1ccc(C)c(C)c1	0.0%	1.0%	1.65µM*	-1.8%
COC(=O)C1=C(C)N(Cc2ccccc2)C(=NCc2ccccc2)N[C@H]1c1ccccc1	?	-1.0%	1.69µM*	-6.9%
O=c1[nH]c(C2CCN(S(=O)(=O)c3ccc4c(c3)OCCO4)CC2)nc2c1nnn2Cc1cccc(F)c1	?	-17.4%	-4.5%	-1.5%
CCOc1ccc(C2C(C#N)=C(C)NC3=C2C(=O)c2ccccc23)cc1 (stereo not drawn)	.	8.0%	9.28µM*	-2.5%
NC(N)=N/N=C/c1ccc(Br)cc1	11.7µM*	-0.3%	12.5%	0.7%
COc1ccc(NS(=O)(=O)c2ccc(NC(=S)NC(=O)C(C)C)cc2)cc1	-5.6%	11.8%	44.2%	7.8%
COc1cc(CNC(C)(C)CO)cc(Br)c1OCc1ccc(Cl)cc1Cl	11.7µM*	-6.9%	13.1µM*	-34.6%
Cc1ccc(NC(=O)C2CCN(S(=O)(=O)c3ccc4c(c3)OCCO4)CC2)c(O)c1	?	-13.1%	11.7µM*	4.8%
COc1ccc(-n2nnnc2SCC#CCO)cc1	-6.1%	-0.9%	0.465µM*	-2.2%
COc1ccc(CNC2CCN(Cc3ccccc3)CC2)cc1	?	0.0%	-2.8%	0.2%
CC(=O)c1cccc(NC(=O)c2ccc3c(c2)C(=O)N(Cc2cccnc2)C3=O)c1	13.4%	-2.0%	87.5%	-6.4%
CCCc1noc2c1/C(=N\O)CC(CC(C)SCC)C2 (stereo not drawn)	?	-4.9%	0.0%	-13.6%
CCOc1ccc(-c2csc(NC(=O)c3ccco3)n2)cc1	19.6%	-15.9%	10.4µM*	-6.1%
CCN1C[C@@H]2[C@@H]3C(=O)N(C)C(=O)[C@@H]3[C@](C)(C1=O)N2C(=O)c1ccc(Br)cc1	.	-6.2%	.	.

Source: PubChem (National Center for Advancing Translational Sciences (NCATS))
